This is part of a sample that, as a whole, favours compounds with a hit. Of some 79,000 tested, about 15% had one in any assay. Unmarked numbers belong to inactive results. Calls of active or inactive are those of the source. Cut-off read from the data, not from the text of the source: active = growth inhibition above about 70%; inactive = the rest.

The first assay is described as follows: NCI Yeast Anticancer Drug Screen. Data for the rad50 strain (AID 155).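 Note: 0% = growth of vehicle-only cultures of the same strain.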 The following applies: S. cerevisiae rad50 strain growth inhibition; at 11.0 µM; active compounds read high. In a few lines:
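Vehicle-treated cultures provide the reference for the growth inhibition reported for compound-exposed, repair-deficient yeast.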
Take `CN(C)CC(CN(C)C)C(=O)/C=C/c1ccc(Cl)cc1Cl`: the growth inhibition is 13%.

As for `c1ccc2c(c1)ccn2CCc1c[nH]c2ccccc12`, the growth inhibition is -5%.

Turning to `Cc1ccccc1NC(=O)c1c(C)oc2c1C(=O)c1ccccc1C2=O`, the growth inhibition was -1%.

Take `CC(C)OC(=O)NNc1c(Cl)cc(Cl)cc1Cl`: the growth inhibition was 18%.

Take `COc1ccc2nc3cccc([N+](=O)[O-])c3c(NCCNCCO)c2c1`: the growth inhibition was 93% (active).

On to `COc1ccc2c(c1)CCCC(Br)C2=O` (configuration not stated), for which the growth inhibition was 31%.

On to `CCC(OC(C)=O)C1CC(C(C)C)CCC1C` (configuration not stated), for which the growth inhibition was 5%.

Take `O=S(=O)(c1cccc(C(F)(F)F)c1)N1c2ccccc2-n2cccc2C1c1cccnc1` (configuration not stated): the growth inhibition was 85% (active).

Take `c1ccc(-c2cc(C3CO3)c3ccccc3n2)cc1` (configuration not stated): the growth inhibition was -4%.

As for `COc1ccc(/C=C2\SC(=S)N(/C=C3\C(=O)N(c4ccccc4)N=C3C)C2=O)cc1OC`, the growth inhibition was 9%.

Turning to `CC1=CC(=C(c2ccc(N)c(C)c2)c2ccc(N)c(C)c2)C=CC1=N`, the growth inhibition was 18%.

Turning to `CC1C(c2ccccc2)SC(=N)N1C` (configuration not stated), the growth inhibition was -55%.

Turning to `CC(/C=C/c1ccc([N+](=O)[O-])o1)=N/N1CC(CN2CCOCC2)OC1=O` (configuration not stated), the growth inhibition was 35%.

Take `C=CC(C)(C)N1C(=O)C(C(C)=O)=C(O)C1Cc1c[nH]c2ccccc12` (configuration not stated): the growth inhibition is -2%.

With `O=C1c2cccc3cccc(c23)C(=O)N1CCNCCN1C(=O)c2cccc3cccc(c23)C1=O`, the growth inhibition is 6%.

Turning to `Cc1ccc([N+](=O)[O-])c2c(NCCC[N+](C)(C)[O-])c3ccccc3nc12`, the growth inhibition is 3%.

As for `COC(=O)C(Cc1c[nH]c2ccccc12)N1CN(C)c2ccccc2C1=O` (configuration not stated), the growth inhibition was 6%.

`O=C(/N=N/C(=O)Oc1ccccc1)Oc1ccccc1`: the growth inhibition was -107%.

In the case of `COc1cc([C@@H]2c3cc4c(cc3[C@@H](NC(=O)NO)[C@H]3COC(=O)[C@H]23)OCO4)cc(OC)c1O`, the growth inhibition was 10%.

In the case of `CC1(C)CC(=O)C(/C=N/c2nc(-c3ccc(Br)cc3)cs2)=C(O)C1`, the growth inhibition is 48%.

In the case of `CCOC(=O)/C(=C/c1cccc(Cl)c1)N(CC)CC`, the growth inhibition was 6%.

As for `CC(C)OC(=O)NNc1cccc(Cl)c1`, the growth inhibition is 98% (active).

In the case of `CCC(=O)C1=C(O)c2cc(OC)ccc2CC1C(=O)OC` (configuration not stated), the growth inhibition is 6%.

As for `O=S(=O)(NC1CCCC(c2ccccc2)C1)c1ccccc1` (configuration not stated), the growth inhibition was 2%.

In the case of `COc1ccc2nc3cccc([N+](=O)[O-])c3c(NCCCCCC(=O)O)c2c1`, the growth inhibition is 96% (active).

Take `CCO/C=C1\SC(=S)N(c2ccc(OCC)cc2)C1=O`: the growth inhibition was -3%.

As to `COc1cc(OC)c(CSCC(NC(=O)OCC2c3ccccc3-c3ccccc32)C(=O)O)c(OC)c1` (configuration not stated), the growth inhibition was 43%.

As to `COC(=O)c1ccccc1N=NNc1cccc(SC)c1`, the growth inhibition is 28%.

As to `CC1=NN(C(=O)c2ccccc2O)C(=O)/C1=C/c1ccco1`, the growth inhibition was 64%.

`COc1ccccc1NC(=O)c1ccc(Cl)cc1`: the growth inhibition is 8%.

Regarding `CC(C)=CCC/C(C)=C/CN1C(=O)C=CC1=O`, the growth inhibition is 99% (active).

Consider `O=C1CSC(c2ccccc2)N1c1ccc(-c2ccc(-n3c(-c4ccccc4)nc4ccccc4c3=O)cc2)cc1` (configuration not stated), for which the growth inhibition is 2%.

As to `N#CC1OB(O)c2ccccc21` (configuration not stated), the growth inhibition is 4%.

As for `O=C(NCCNCCNC(=O)c1cc(-c2ccccc2)nc2ccccc12)c1cc(-c2ccccc2)nc2ccccc12`, the growth inhibition was -4%.

For the compound `Brc1ccc(B2Nc3ccccc3N2)cc1`, the growth inhibition was 29%.

For `CCOP(=O)(OCC)/C(C#N)=C/c1cccc(Oc2ccccc2)c1`, the growth inhibition was 42%.

The assay is the same for the next values; noted with them: S. cerevisiae rad50 strain growth inhibition; at 33.0 µM; active compounds read high.
In the case of `CN(C)CC(CN(C)C)C(=O)/C=C/c1ccc(Cl)cc1Cl`, the growth inhibition is 98% (active).

Regarding `c1ccc2c(c1)ccn2CCc1c[nH]c2ccccc12`, the growth inhibition was 34%.

Consider `Cc1ccccc1NC(=O)c1c(C)oc2c1C(=O)c1ccccc1C2=O`, for which the growth inhibition was 7%.

On to `CC(C)OC(=O)NNc1c(Cl)cc(Cl)cc1Cl`, for which the growth inhibition is 16%.

In the case of `COc1ccc2nc3cccc([N+](=O)[O-])c3c(NCCNCCO)c2c1`, the growth inhibition was 94% (active).

As for `COc1ccc2c(c1)CCCC(Br)C2=O` (configuration not stated), the growth inhibition was 70% (active).

As for `CCC(OC(C)=O)C1CC(C(C)C)CCC1C` (configuration not stated), the growth inhibition was 4%.

Turning to `O=S(=O)(c1cccc(C(F)(F)F)c1)N1c2ccccc2-n2cccc2C1c1cccnc1` (configuration not stated), the growth inhibition is 92% (active).

`c1ccc(-c2cc(C3CO3)c3ccccc3n2)cc1` (configuration not stated): the growth inhibition was 36%.

Take `COc1ccc(/C=C2\SC(=S)N(/C=C3\C(=O)N(c4ccccc4)N=C3C)C2=O)cc1OC`: the growth inhibition was 61%.

As to `CC1=CC(=C(c2ccc(N)c(C)c2)c2ccc(N)c(C)c2)C=CC1=N`, the growth inhibition was 22%.

As for `CC1C(c2ccccc2)SC(=N)N1C` (configuration not stated), the growth inhibition is -4%.

In the case of `CC(/C=C/c1ccc([N+](=O)[O-])o1)=N/N1CC(CN2CCOCC2)OC1=O` (configuration not stated), the growth inhibition is 90% (active).

`C=CC(C)(C)N1C(=O)C(C(C)=O)=C(O)C1Cc1c[nH]c2ccccc12` (configuration not stated): the growth inhibition is 10%.

As for `O=C1c2cccc3cccc(c23)C(=O)N1CCNCCN1C(=O)c2cccc3cccc(c23)C1=O`, the growth inhibition is 21%.

`Cc1ccc([N+](=O)[O-])c2c(NCCC[N+](C)(C)[O-])c3ccccc3nc12`: the growth inhibition was 38%.

As for `COC(=O)C(Cc1c[nH]c2ccccc12)N1CN(C)c2ccccc2C1=O` (configuration not stated), the growth inhibition is 2%.

For the compound `O=C(/N=N/C(=O)Oc1ccccc1)Oc1ccccc1`, the growth inhibition is -40%.

As to `COc1cc([C@@H]2c3cc4c(cc3[C@@H](NC(=O)NO)[C@H]3COC(=O)[C@H]23)OCO4)cc(OC)c1O`, the growth inhibition was 47%.

For `CC1(C)CC(=O)C(/C=N/c2nc(-c3ccc(Br)cc3)cs2)=C(O)C1`, the growth inhibition is 94% (active).

Consider `CCOC(=O)/C(=C/c1cccc(Cl)c1)N(CC)CC`, for which the growth inhibition was 39%.

Take `CC(C)OC(=O)NNc1cccc(Cl)c1`: the growth inhibition is 98% (active).

In the case of `CCC(=O)C1=C(O)c2cc(OC)ccc2CC1C(=O)OC` (configuration not stated), the growth inhibition is 4%.

`O=S(=O)(NC1CCCC(c2ccccc2)C1)c1ccccc1` (configuration not stated): the growth inhibition is 11%.

For `COc1ccc2nc3cccc([N+](=O)[O-])c3c(NCCCCCC(=O)O)c2c1`, the growth inhibition was 97% (active).

In the case of `CCO/C=C1\SC(=S)N(c2ccc(OCC)cc2)C1=O`, the growth inhibition is 36%.

In the case of `COc1cc(OC)c(CSCC(NC(=O)OCC2c3ccccc3-c3ccccc32)C(=O)O)c(OC)c1` (configuration not stated), the growth inhibition was 94% (active).

Regarding `COC(=O)c1ccccc1N=NNc1cccc(SC)c1`, the growth inhibition is 93% (active).

`CC1=NN(C(=O)c2ccccc2O)C(=O)/C1=C/c1ccco1`: the growth inhibition was 89% (active).

With `COc1ccccc1NC(=O)c1ccc(Cl)cc1`, the growth inhibition was 6%.

For the compound `CC(C)=CCC/C(C)=C/CN1C(=O)C=CC1=O`, the growth inhibition was 99% (active).

Consider `O=C1CSC(c2ccccc2)N1c1ccc(-c2ccc(-n3c(-c4ccccc4)nc4ccccc4c3=O)cc2)cc1` (configuration not stated), for which the growth inhibition was 13%.

In the case of `N#CC1OB(O)c2ccccc21` (configuration not stated), the growth inhibition is 10%.

In the case of `O=C(NCCNCCNC(=O)c1cc(-c2ccccc2)nc2ccccc12)c1cc(-c2ccccc2)nc2ccccc12`, the growth inhibition was -2%.

Turning to `Brc1ccc(B2Nc3ccccc3N2)cc1`, the growth inhibition was 44%.

For the compound `CCOP(=O)(OCC)/C(C#N)=C/c1cccc(Oc2ccccc2)c1`, the growth inhibition was 96% (active).

Values taken from PubChem BioAssay (NCI).
